Assay [1] in a line: antimalarial activity against Dd2 strain (AID 2302;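 active = growth inhibition above 50% at the single 2 µM test dose, taken to imply half-maximal potency below 2 µM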;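 note: 0% = DMSO untreated growth and 100% = chloroquine plus artemisinin killed control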). The following applies: P. falciparum Dd2 in RBCs, LDH growth readout, 72 h; at 2 µM; stronger effect = higher value.
Assay [2] is described as follows: HepG2 cytotoxicity, primary screen, cytotoxicity control for P. falciparum antimalarial project, cell-based, ATP luminescence (AID 2303;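 active = inhibition above 50%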;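 note: 0% = DMSO wells and 100% = digitonin-killed cells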). To be noted: HepG2 viability, 24-48 h, at 10 µM, stronger effect = higher value.
For assay [3], the target named is L-lactate dehydrogenase (Plasmodium falciparum (isolate CDC / Honduras)) (UniProt Q27743). The assay can be described thus: PfLDH activity inhibition – cell lysate, 3D7 strain, counter-screen for P. falciparum growth inhibition project (AID 2304).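 Note: 0% = vehicle and 100% = reference inhibitor.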 The following applies: P. falciparum 3D7 crude extract, LDH APAD/NBT absorbance; at 2 µM; stronger effect = higher value. In general terms: The purpose of a counterscreen is to sort out artefacts and off-target activity.

Assay [4] can be described thus: inhibition of 3D7 malaria parasite growth – strain 3D7 (AID 2306).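 Note: 0% = DMSO wells and 100% = chloroquine plus artemisinin control wells.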 To be noted: P. falciparum 3D7 erythrocytic growth, LDH absorbance, 72 h; at 2 µM; stronger effect = higher value.
Assay [5] concerns the target Calcium-dependent protein kinase 1 (Plasmodium falciparum (isolate 3D7)) (UniProt P62344). Briefly: PfCDPK1 kinase inhibitors, biochemical, TCAMS library (AID 1159585; cut-off not given, nearly all actives have IC50 up to about 0.98 µM;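 note: inhibitors leave more ATP so luminescence rises with inhibition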). To be noted: recombinant PfCDPK1, Kinase-Glo ATP depletion luminescence. Background: Kinase-Glo measures the ATP left after a reaction by luminescence.
In assay [6] the target is Plasmodium falciparum protein kinase 6 (PK6, PF3D7_1337100) (UniProt Q8IDW1). The assay can be described thus: PfPK6 kinase inhibitors, biochemical, TCAMS library (AID 1159586). The following applies: recombinant PfPK6, Kinase-Glo ATP depletion luminescence.
The target in assay [7] is Protein kinase 7 (PK7), Plasmodium falciparum 3D7 (PF3D7_0213400) (UniProt Q7YTF7). Briefly: inhibition of Plasmodium PK7 catalytic activity – biochemical, TCAMS antimalarial set, Kinase-Glo luminescence (AID 1159587). The following applies: recombinant PfPK7, Kinase-Glo ATP depletion luminescence.
Assay [8] deals with Calcium-dependent protein kinase 4 (Plasmodium falciparum (isolate 3D7)) (UniProt Q8IBS5). Briefly: PfCDPK4 kinase inhibitors, biochemical, TCAMS library (AID 1159588; cut-off not given, nearly all actives have IC50 up to about 0.91 µM). To be noted: recombinant PfCDPK4, Kinase-Glo ATP depletion luminescence.

Unmarked numbers belong to inactive results. For some assays here: Potency and affinity values are given separately. Activity calls are given as the source filed them. Unless noted, the rule behind the calls is not given here.

What is called inhibition is the change of the read-out against control, counted positive when it falls.

Chain of Calcium-dependent protein kinase 4 (Plasmodium falciparum (isolate 3D7)) (Q8IBS5 whole entry, looked up): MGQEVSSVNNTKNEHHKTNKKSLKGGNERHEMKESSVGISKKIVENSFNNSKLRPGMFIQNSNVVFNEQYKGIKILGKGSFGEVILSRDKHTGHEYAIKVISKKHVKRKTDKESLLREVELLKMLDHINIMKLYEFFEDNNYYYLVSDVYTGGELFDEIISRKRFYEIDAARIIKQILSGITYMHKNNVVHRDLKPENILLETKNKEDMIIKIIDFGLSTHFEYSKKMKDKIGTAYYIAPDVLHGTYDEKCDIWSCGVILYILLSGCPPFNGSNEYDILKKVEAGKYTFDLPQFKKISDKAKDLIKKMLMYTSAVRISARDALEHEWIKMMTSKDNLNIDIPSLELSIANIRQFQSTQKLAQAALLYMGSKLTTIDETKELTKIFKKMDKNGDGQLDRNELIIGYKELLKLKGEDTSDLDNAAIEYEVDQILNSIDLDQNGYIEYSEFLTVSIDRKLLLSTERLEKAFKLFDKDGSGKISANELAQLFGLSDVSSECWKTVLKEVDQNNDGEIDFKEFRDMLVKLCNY
Chain of Plasmodium falciparum protein kinase 6 (PK6, PF3D7_1337100) (Q8IDW1 1-305): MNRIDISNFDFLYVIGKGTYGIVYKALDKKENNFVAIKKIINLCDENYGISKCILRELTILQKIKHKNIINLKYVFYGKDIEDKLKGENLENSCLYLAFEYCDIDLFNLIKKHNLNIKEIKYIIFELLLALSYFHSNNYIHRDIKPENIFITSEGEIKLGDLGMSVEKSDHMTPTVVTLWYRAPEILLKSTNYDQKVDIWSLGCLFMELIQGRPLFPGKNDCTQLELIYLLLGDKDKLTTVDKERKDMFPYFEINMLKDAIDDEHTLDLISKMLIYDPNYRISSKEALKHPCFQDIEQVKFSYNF
Chain of Calcium-dependent protein kinase 1 (Plasmodium falciparum (isolate 3D7)) (P62344 whole entry, looked up): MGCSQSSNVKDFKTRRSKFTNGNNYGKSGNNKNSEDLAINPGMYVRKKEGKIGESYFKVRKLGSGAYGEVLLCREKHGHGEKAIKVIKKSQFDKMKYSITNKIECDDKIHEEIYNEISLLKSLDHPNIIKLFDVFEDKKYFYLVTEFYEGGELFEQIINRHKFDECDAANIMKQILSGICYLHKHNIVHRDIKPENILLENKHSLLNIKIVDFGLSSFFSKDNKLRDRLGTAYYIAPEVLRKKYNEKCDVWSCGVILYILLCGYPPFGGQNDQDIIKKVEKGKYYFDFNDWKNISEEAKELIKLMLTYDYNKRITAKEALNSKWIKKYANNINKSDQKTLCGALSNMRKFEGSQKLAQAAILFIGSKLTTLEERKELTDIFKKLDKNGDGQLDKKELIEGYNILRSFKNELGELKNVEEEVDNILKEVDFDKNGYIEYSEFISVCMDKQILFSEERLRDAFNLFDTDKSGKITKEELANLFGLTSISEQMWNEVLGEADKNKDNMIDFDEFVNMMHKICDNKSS
Chain of Protein kinase 7 (PK7), Plasmodium falciparum 3D7 (PF3D7_0213400) (Q7YTF7 1-343): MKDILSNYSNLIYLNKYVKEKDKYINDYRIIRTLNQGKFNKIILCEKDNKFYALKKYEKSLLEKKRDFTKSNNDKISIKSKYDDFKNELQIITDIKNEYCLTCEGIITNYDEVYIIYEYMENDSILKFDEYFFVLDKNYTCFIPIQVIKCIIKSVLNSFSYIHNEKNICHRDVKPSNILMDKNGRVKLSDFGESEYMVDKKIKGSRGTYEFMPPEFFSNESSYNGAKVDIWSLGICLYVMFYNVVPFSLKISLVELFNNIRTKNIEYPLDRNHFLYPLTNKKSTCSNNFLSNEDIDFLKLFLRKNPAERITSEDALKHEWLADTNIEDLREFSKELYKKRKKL
Chain of L-lactate dehydrogenase (Plasmodium falciparum (isolate CDC / Honduras)) (Q27743 whole entry, looked up): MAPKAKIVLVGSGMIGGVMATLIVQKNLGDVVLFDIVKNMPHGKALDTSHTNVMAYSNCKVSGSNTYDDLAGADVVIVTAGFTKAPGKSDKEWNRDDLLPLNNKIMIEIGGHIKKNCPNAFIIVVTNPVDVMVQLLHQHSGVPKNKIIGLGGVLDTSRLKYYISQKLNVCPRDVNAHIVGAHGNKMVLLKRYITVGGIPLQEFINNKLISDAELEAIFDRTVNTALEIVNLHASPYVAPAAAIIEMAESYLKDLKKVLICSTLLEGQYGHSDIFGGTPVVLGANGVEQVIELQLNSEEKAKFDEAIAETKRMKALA

As for `COc1cc(NC(=O)N2CCc3cc(OC)c(OCCN4CCCCC4)cc32)cc(C(F)(F)F)c1`, the growth inhibition in assay [1] was 10%; in assay [4], 93% (active). In addition, the inhibition in assay [2] was 9%; in assay [3], -3%. The outcome in assay [5], in assay [6], in assay [7] and in assay [8] was inactive.

In the case of `Nc1cccc(CNCc2ccc(-c3cccc(-c4nc5ccc(C(F)(F)F)cc5[nH]4)c3)cc2)c1`, the growth inhibition in assay [1] and in assay [4] was 100% (active) each time. Further, the results for the inhibition in assay [2] and in assay [3] were 60% (active) and -2%, respectively. Moreover, the result in assay [5], in assay [6], in assay [7] and in assay [8] was inactive.

`Cc1cc(Nc2ccc(C)c(C)c2)n2nc(C)nc2n1`: the results for the growth inhibition in assay [1] and in assay [4] were 45% and 95% (active), respectively. The inhibition is 10% in assay [2] and -5% in assay [3]. Moreover, the result in assay [5], in assay [6], in assay [7] and in assay [8] was inactive.

For the molecule `CCCCCCCN1CC[C@@H](CCCc2ccnc3ccc(OCC4CCCNC4)cc23)[C@@H](CC)C1` (some centres not stated), the growth inhibition is 100% (active) in assay [1] and 98% (active) in assay [4]. The inhibition in assay [2] was 99% (active); in assay [3], -1%. Moreover, the outcome in assay [5], in assay [6], in assay [7] and in assay [8] was inactive.

These data come from PubChem BioAssay.
